Source: PubChem
In the library only some 27% were active in any assay of this set; here they are far more common.
CYP2C9 inh = human CYP2C9 inhibition. CYP2C9 Supersomes, luciferin-H conversion, luminescence. inhibition, % at 5 µM. 96,000 compounds, 20% hits. P11712. AID 777;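 active = blocking of liver enzyme CYP2C9 beyond about 50% at 5 µM, limit read from the data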
CYP2C19 inhib = inhibitors of human CYP2C19 | P33261 | CYP2C19 Supersomes, luciferin-H EGE luminescence, 30 min | inhibition, % at 5 µM | 96,000 compounds, 21% hits | AID 778;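 active = CYP2C19 inhibition above a set limit at 5 µM in the primary screen, cut at about 50% in these data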
CYP2C19 act = increases human CYP2C19 enzyme activity; P33261; recombinant CYP2C19, luciferin-H EGE luminescence; stronger effect = higher value; 0 = fully inhibited enzyme, 1 = untreated enzyme; 96,000 tested, under 10 active; activation factor at 5 µM;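 active = activation factor of at least 2 at 5 µM in the primary screen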
CYP2C9 activ = CYP2C9 (human) activation; recombinant CYP2C9, luciferin-H conversion, luminescence; stronger effect = higher value; factor 1 = untreated enzyme, 0 = blocked; AID 1024; activation factor at 5 µM; 96,000 compounds, 1.4% hits;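 active = activation factor of 2 or more for CYP2C9 at a 5 µM dose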
Cav3 T inh = blocks human Cav3.2 T-type calcium channel | Cav3.2-expressing cells, Fluo-4 calcium fluorescence FDSS; stronger effect = lower value | O95180 | 100,000 compounds, 4% hits | B-score at 10 µM | AID 449739;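 active = single-dose well whose peak fluorescence ratio is a statistical outlier from its plate by either plate-standardised score or position-corrected B-score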
A number is an active result; i = inactive; nt = no result given.

SMILES	CYP2C9 inh	CYP2C19 inhib	CYP2C19 act	CYP2C9 activ	Cav3 T inh
O=c1c2ccccc2nc(SCc2nnc(-c3ccccc3Br)o2)n1-c1ccccc1	nt	nt	nt	nt	i
CC(Oc1ccccc1)C(=O)N1CCCc2ccccc21 (stereo not drawn)	55.5	90.8	i	i	i
COc1cccc(CN(Cc2ccco2)C(c2ccc(F)cc2)c2nnnn2C(C)(C)C)c1 (stereo not drawn)	51	i	i	i	i
Cc1cccn2c(=O)c(/C=C(\C#N)S(=O)(=O)c3ccccc3)c(N3CCN(C)CC3)nc12	75.2	i	i	i	nt
Cc1nc(COC(=O)c2ccc(S(=O)(=O)N3CCCC3)cc2)cs1	90.2	i	i	i	i
CCc1ccc(NC(=O)CN(c2cccc(C)c2)S(C)(=O)=O)cc1	i	i	i	i	i
Cc1cc(C)c(OCC(=O)Nc2ccc3c(c2)OCO3)cc1C	i	i	i	i	i
COC(=O)c1cc(O)c(O)c(O)c1	nt	nt	nt	nt	i
Fc1ccc(Cl)cc1/C=N/n1cnnc1SCc1ccccc1	i	66.0	i	i	i
Cn1c2ccccc2c(=O)c2c(=O)n(C3CCCCC3)c(-c3cccs3)nc21	95	i	i	i	-4.3
CCCn1c(SCC(=O)Nc2sc(C)c(C)c2C(=O)OC)nc2c1c(=O)n(C)c(=O)n2C	i	i	i	i	nt
Cc1cc(C)n2ncc(C(=O)NCc3ccccc3)c2n1	i	i	i	i	i
O=C1c2ccccc2C(=O)N1CNc1ccccc1	i	i	i	i	i
CC1(C)CC(=O)C(C=NCCN2CCN(C(=O)C34CC5CC(CC(C5)C3)C4)CC2)=C(O)C1	i	i	i	i	i
O=C1[C@@H]2[C@H](C(=O)N1Cc1cccnc1)[C@H]1C=C[C@@H]2C1	i	i	i	i	i
CCOC(=O)c1[nH]nc2c1C(=O)N(Cc1ccccc1)C2=O	i	i	i	i	i
Cc1ccc(CN2C3=NCCCN3c3ccccc32)cc1	i	i	i	i	i
Cc1cc(C)nc(SCc2nc3ncccn3c2Br)n1	i	i	i	i	i
COc1ccc(OCC(=O)NNc2c3ccccc3nc3ccccc23)cc1	i	i	i	2.3	i
O=S(=O)(NCc1ccc2c(c1)OCO2)c1cccc(S(=O)(=O)N2CCOCC2)c1	i	75	i	i	i
Cc1cc2oc(=O)cc(C)c2c(=O)o1	i	i	i	i	nt
CCC(=O)c1ccc(OCc2ccc(C(=O)OC)o2)c(OC)c1	55.7	i	i	i	i
COc1ccc(-n2c(COc3ccccc3)nnc2SCC(N)=O)cc1	i	63	i	i	i
CCC(=O)Nc1c(-c2cccs2)c(=O)c2ccccc2n1C	i	i	i	i	i
O=C(Nc1ccn(Cc2c(F)c(F)c(F)c(F)c2F)n1)c1ccc(COc2ccccc2Cl)cc1	70	i	i	i	i
SMILES	CYP2C9 inh	CYP2C19 inhib	CYP2C19 act	CYP2C9 activ	Cav3 T inh
Cc1ccc2oc(C(Cl)(Cl)Cl)cc(=O)c2c1	i	53.4	i	i	i
COC(=O)c1c(-c2ccc(Br)cc2)noc1N	i	78	i	i	i
O=c1c2cnn(-c3ccccc3)c2ncn1Cc1ccco1	50	i	i	i	i
Cc1ccc(Cn2c(SCC(C)C)nc3c2c(=O)n(C)c(=O)n3C)cc1	i	i	i	i	i
COCCNC(=O)c1ccc2ccccc2n1	i	i	i	i	i
COC(=O)c1ccc(S(=O)(=O)NCc2cccc(OC)c2)n1C	i	60	i	i	i
CCCOc1ccc(C(=O)NNC(=S)NC(=O)c2cc(-c3ccccc3)nc3ccccc23)cc1	i	i	i	i	-7.25
Cn1c(SCC(=O)Nc2ccc3c(c2)OCCO3)nnc1-c1ccco1	63	52	i	i	i
COC(=O)c1cc(NC(=O)CN(c2ccc3c(c2)OCO3)S(C)(=O)=O)ccc1Cl	92.6	93.2	i	i	i
CCOC(=O)c1c(NC(=O)CSc2nc3ccccc3s2)sc(C(C)=O)c1C	78	i	i	i	i
Cc1ccc(-c2nc3ccccc3[nH]2)cc1NC(=O)c1ccco1	i	i	i	i	i
COc1ccc(S(=O)(=O)N2CCN(Cc3cccc(Cl)c3)CC2)cc1	61	94	i	i	i
O=C(c1ccco1)N1CCN(C(=O)N2c3ccccc3Sc3ccccc32)CC1	i	i	i	i	i
Cn1cc(Br)c(C(=O)N2CCN(c3cccc(Cl)c3)CC2)n1	nt	nt	nt	nt	i
O=C(CSc1nc2c([nH]c3ccccc32)c(=O)n1-c1ccc(F)cc1)NCc1ccco1	i	i	i	i	nt
O=C(c1cccs1)N1CCN(S(=O)(=O)c2ccccc2)CC1	70	97	i	i	i
Brc1cccc(C2CC(c3ccccc3)n3nnnc3N2)c1 (stereo not drawn)	80.3	77.6	i	i	i
COc1ccccc1CN1CCSCC1	i	i	i	i	i
CC(C)Oc1ccc(CNC(=S)N/N=C/c2cccnc2)cc1	i	i	i	i	i
COc1ccc(C2Nc3ccccc3C(=O)N2Cc2ccco2)cc1COc1ccc(NC(C)=O)cc1 (stereo not drawn)	100	85	i	i	i
CC(C)CNC(=O)NC1C(NC(=O)NCC(C)C)N(C)C(=O)N1C (stereo not drawn)	i	i	i	i	nt
CCn1c(SCC(=O)Nc2ccc3c(c2)OCCO3)nnc1-c1cccs1	52.4	i	i	i	i
O=C(NC1CCN(Cc2ccccc2)CC1)c1cc(-c2ccccn2)nc2ccccc12	i	i	i	i	i
CCOc1ccc(NC(=O)CC2C(=O)N(c3ccc(OC)cc3)C(=O)N2Cc2ccc(OC)cc2)cc1 (stereo not drawn)	nt	nt	nt	nt	i
CCOC(=O)Cc1nnc2c(Nc3ccccc3F)nc3nonc3n12	i	i	i	i	i
SMILES	CYP2C9 inh	CYP2C19 inhib	CYP2C19 act	CYP2C9 activ	Cav3 T inh
Cc1ccc2oc(-c3cccc(NC(=O)Cc4cccs4)c3)nc2c1	84	i	i	i	i
COc1ccc(NC(=O)c2ccc(CN(c3cc(Cl)ccc3C)S(=O)(=O)c3ccccc3)cc2)cc1OC	65.8	i	i	i	i
Cc1c(C(=O)Nc2nnc(C(F)(F)F)s2)oc2ccccc12	62.9	i	i	i	i
O=C(NO)c1ccc(C(=O)N(C2CCCCC2)C2CCCCC2)cc1	i	i	i	i	i
COc1cccc(CNC(=O)C2CCCN(S(=O)(=O)c3c(C)n[nH]c3C)C2)c1 (stereo not drawn)	i	i	i	i	i
O=c1[nH]cnc2scc(C3COc4ccccc4O3)c12 (stereo not drawn)	80	88	i	i	i
O=C(O)CCC(=O)Nc1ccc(Br)cn1	i	50.2	i	i	i
O=C(NCCN1CCN(c2ccccc2)CC1)c1cccc(Br)c1	i	53	i	i	i
C=C(C)CSCc1nc2ccccc2[nH]1	i	90	i	i	nt
CCCCc1nc2sc3c(SCC(=O)NCc4ccco4)ncnc3c2c2c1CCC2	82	58	i	i	i
CCCN(CCC)S(=O)(=O)c1ccc(C(=O)N2CCOCC2)cc1	i	i	i	i	i
